PubChem BioAssay AID1159580 (chemical genetic matrix, 2015)
Out of some 5,500 compounds screened, about 2,000 (36%) were called active. Inconclusive results (about 18%) are left out. Rule as the data show it: active = normalized growth mostly below about 0.91 (no sharp cut-off); inconclusive = no clear call, values can overlap the other calls; inactive = mostly above about 0.92. Some of the results follow.

Assay: chemical genetic growth profiling, strain panel (AID 1159580);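 also: tested at 20 µM; growth read once vehicle control cultures reached saturation at 30 °C; 1 = growth at the plate median or of vehicle wells; lower values mean less growth of the strain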
Conditions: growth OD

Measured: normalized growth

NC(=O)N1c2ccccc2CC(=O)c2ccccc21
inactive: S. cerevisiae deletion strains, locus YKL009W, strain mrt4, hits give low values 1.01 | S. cerevisiae deletion strains, locus YKL068W, hits give low values 0.994 | S. cerevisiae deletion strains, locus YKL085W, strain MDH1 (second series), hits give low values 1.02 | S. cerevisiae deletion strains, locus YKL085W, strain MDH1, hits give low values 1.02 | S. cerevisiae deletion strains, locus YKL160W, strain elf1, hits give low values 1.05 | S. cerevisiae deletion strains, locus YKL190W, strain CNB1, hits give low values 1 | S. cerevisiae deletion strains, locus YKR001C, strain vps1, hits give low values 0.969 | S. cerevisiae deletion strains, locus YKR026C, strain gcn3, hits give low values 0.972 | S. cerevisiae deletion strains, locus YKR091W, strain srl3, hits give low values 0.989 | S. cerevisiae deletion strains, locus YLL001W, strain dnm1, hits give low values 0.969 | S. cerevisiae deletion strains, locus YLL026W, hits give low values 0.988 | S. cerevisiae deletion strains, locus YLL041C, strain sdh2, hits give low values 0.982 | S. cerevisiae deletion strains, locus YLR027C, strain aat2, hits give low values 0.999 | S. cerevisiae deletion strains, locus YLR039C, strain RIC1, hits give low values 0.972 | S. cerevisiae deletion strains, locus YLR058C, strain SHM2, hits give low values 0.988 | S. cerevisiae deletion strains, locus YLR102C, strain apc9, hits give low values 0.979 | S. cerevisiae deletion strains, locus YLR113W, strain HOG1, hits give low values 0.96 | S. cerevisiae deletion strains, locus YLR221C, strain rsa3, hits give low values 0.962 | S. cerevisiae deletion strains, locus YLR258W, strain gsy2, hits give low values 1.01 | S. cerevisiae deletion strains, locus YLR262C, strain YPT6 (second series), hits give low values 1.01 | S. cerevisiae deletion strains, locus YLR262C, strain YPT6, hits give low values 1.01 | S. cerevisiae deletion strains, locus YLR268W, strain sec22, hits give low values 1 | S. cerevisiae deletion strains, locus YLR320W, strain mms22, hits give low values 0.945 | S. cerevisiae deletion strains, locus YLR330W, strain CHS5, hits give low values 0.989 | S. cerevisiae deletion strains, locus YLR342W, strain FKS1 (second series), hits give low values 0.949 | S. cerevisiae deletion strains, locus YLR342W, strain FKS1, hits give low values 0.998 | S. cerevisiae deletion strains, locus YLR357W, strain rsc2, hits give low values 0.993 | S. cerevisiae deletion strains, locus YLR370C, strain arc18, hits give low values 1 | S. cerevisiae deletion strains, locus YLR371W, strain rom2, hits give low values 0.969 | S. cerevisiae deletion strains, locus YLR384C, strain iki3, hits give low values 0.983 | S. cerevisiae deletion strains, locus YLR418C, strain cdc73, hits give low values 1.01 | S. cerevisiae deletion strains, locus YML016C, strain PPZ1, hits give low values 0.985 | S. cerevisiae deletion strains, locus YML032C, strain rad52, hits give low values 0.96 | S. cerevisiae deletion strains, locus YML120C, strain ndi1, hits give low values 0.949 | S. cerevisiae deletion strains, locus YML124C, strain tub3, hits give low values 0.979 | S. cerevisiae deletion strains, locus YMR058W, strain fet3, hits give low values 0.978 | S. cerevisiae deletion strains, locus YMR078C, strain ctf18, hits give low values 0.973 | S. cerevisiae deletion strains, locus YMR125W, strain sto1, hits give low values 0.971 | S. cerevisiae deletion strains, locus YMR129W, hits give low values 0.992 | S. cerevisiae deletion strains, locus YMR205C, strain PFK2, hits give low values 0.96 | S. cerevisiae deletion strains, locus YMR223W, strain ubp8, hits give low values 0.962 | S. cerevisiae deletion strains, locus YMR231W, strain pep5, hits give low values 0.971 | S. cerevisiae deletion strains, locus YMR263W, strain SAP30, hits give low values 1.02 | S. cerevisiae deletion strains, locus YMR307W, strain GAS1, hits give low values 0.881 | S. cerevisiae deletion strains, locus YNL067W, strain RPL9B, hits give low values 1.02 | S. cerevisiae deletion strains, locus YNL071W, strain lat1, hits give low values 0.979 | S. cerevisiae deletion strains, locus YNL128W, strain TEP1, hits give low values 1.01 | S. cerevisiae deletion strains, locus YNL153C, strain GIM3, hits give low values 1.02 | S. cerevisiae deletion strains, locus YNL183C, strain NPR1, hits give low values 0.943 | S. cerevisiae deletion strains, locus YNL209W, strain ssb2, hits give low values 0.988 | S. cerevisiae deletion strains, locus YNL233W, strain BNI4, hits give low values 1 | S. cerevisiae deletion strains, locus YNL248C, strain rpa49, hits give low values 0.997 | S. cerevisiae deletion strains, locus YNL250W, strain rad50, hits give low values 0.99 | S. cerevisiae deletion strains, locus YNL271C, strain bni1, hits give low values 0.974 | S. cerevisiae deletion strains, locus YNL298W, strain CLA4, hits give low values 0.974 | S. cerevisiae deletion strains, locus YNL307C, strain MCK1, hits give low values 0.96 | S. cerevisiae deletion strains, locus YNL322C, strain KRE1 (second series), hits give low values 0.986 | S. cerevisiae deletion strains, locus YNL322C, strain KRE1, hits give low values 0.998 | S. cerevisiae deletion strains, locus YNR049C, strain mso1, hits give low values 0.991 | S. cerevisiae deletion strains, locus YNR052C, strain pop2, hits give low values 0.962 | S. cerevisiae deletion strains, locus YOL006C, strain TOP1, hits give low values 1.03 | S. cerevisiae deletion strains, locus YOL012C, strain htz1 0.873 | S. cerevisiae deletion strains, locus YOL147C, strain pex11, hits give low values 0.991 | S. cerevisiae deletion strains, locus YOR001W, strain rrp6, hits give low values 0.949 | S. cerevisiae deletion strains, locus YOR061W, strain CKA2, hits give low values 0.994 | S. cerevisiae deletion strains, locus YOR069W, strain VPS5, hits give low values 0.975 | S. cerevisiae deletion strains, locus YOR070C, strain gyp1, hits give low values 1 | S. cerevisiae deletion strains, locus YOR080W, strain dia2, hits give low values 1 | S. cerevisiae deletion strains, locus YOR083W, strain WHI5, hits give low values 0.99 | S. cerevisiae deletion strains, locus YOR106W, strain vam3, hits give low values 1.03 | S. cerevisiae deletion strains, locus YOR136W, strain idh2, hits give low values 0.98 | S. cerevisiae deletion strains, locus YOR144C, strain elg1, hits give low values 0.986 | S. cerevisiae deletion strains, locus YOR184W, strain ser1, hits give low values 0.951 | S. cerevisiae deletion strains, locus YOR231W, strain MKK1, hits give low values 0.999 | S. cerevisiae deletion strains, locus YOR265W, strain rbl2, hits give low values 0.996 | S. cerevisiae deletion strains, locus YOR270C, strain vph1, hits give low values 0.929 | S. cerevisiae deletion strains, locus YOR290C, strain snf2, hits give low values 1.02 | S. cerevisiae deletion strains, locus YOR316C, strain cot1, hits give low values 0.983 | S. cerevisiae deletion strains, locus YPL051W, strain arl3, hits give low values 1.04 | S. cerevisiae deletion strains, locus YPL055C, strain LGE1, hits give low values 1.03 | S. cerevisiae deletion strains, locus YPL078C, strain atp4, hits give low values 1.01 | S. cerevisiae deletion strains, locus YPL106C, strain sse1, hits give low values 1.01 | S. cerevisiae deletion strains, locus YPL240C, strain hsp82, hits give low values 0.986 | S. cerevisiae deletion strains, locus YPL241C, strain CIN2, hits give low values 0.996 | S. cerevisiae deletion strains, locus YPL256C, strain CLN2, hits give low values 0.992 | S. cerevisiae deletion strains, locus YPR119W, strain clb2, hits give low values 0.997 | S. cerevisiae deletion strains, locus YPR141C, strain kar3, hits give low values 0.987 | S. cerevisiae deletion strains, locus YPR163C, strain tif3, hits give low values 0.983 | S. cerevisiae deletion strains, locus YPR167C, strain met16, hits give low values 0.979 | S. cerevisiae deletion strains, strain wtn01, hits give low values 0.999 | S. cerevisiae strains, strain wild type, hits give low values 0.989
